For three compounds, cell viability results are on record in the supplement of paper PMC12808144.

The first experiment deals with Mel-DCC-11-R. The experiment can be described thus: cell viability relative to DMSO control (fraction of DMSO control); higher = less cytotoxic, active = 0.8 or less. As to conditions: 1 µM; 120 h; vemurafenib co-treatment 0 µM. On the procedure: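 Same 315-drug TargetMol library at 1 µM in duplicate, 120 h, ATPlite luminescence normalised to DMSO controls, on the vemurafenib-resistant subline Mel-DCC-11-R cultured alone or with 8 µM vemurafenib co-treatment (Mel-DCC-11-R + V).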
Regarding `Cn1cc(C2=C(c3cn(C4CCN(Cc5ccccn5)CC4)c4ccccc34)C(=O)NC2=O)c2ccccc21` [Enzastaurin], the cell viability is 1.06 (inactive).
`N[C@@H](Cc1ccc(N(CCCl)CCCl)cc1)C(=O)O` [Melphalan]: the cell viability was 1.17 (inactive).
Still for that read-out and setting: the figure for `O.O=P1(N(CCCl)CCCl)NCCCO1` (stereo unspecified) [Cyclophosphamide monohydrate] is 0.857 (inactive).

The experiment is the same for the next values; noted with them: 1 µM; 120 h; vemurafenib co-treatment 8 µM.
As to `Cn1cc(C2=C(c3cn(C4CCN(Cc5ccccn5)CC4)c4ccccc34)C(=O)NC2=O)c2ccccc21` [Enzastaurin], the cell viability is 1.24 (inactive).
As for `N[C@@H](Cc1ccc(N(CCCl)CCCl)cc1)C(=O)O` [Melphalan], the cell viability was 1.11 (inactive).
For the compound `O.O=P1(N(CCCl)CCCl)NCCCO1` (stereo unspecified) [Cyclophosphamide monohydrate], the cell viability was 1.03 (inactive).
